# Source: PubChem
# EWS-Fli inh: blocks EWS/Fli oncoprotein-driven transcription | hit rate 0.67% among 350,000 | A673 NR0B1-luciferase reporter, viability-normalised | inhibition, % at 12.6 µM | AID 651661;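 active means mean inhibition of at least 50% after viability correction, with every replicate also passing that limit; inconclusive means mean reaches 50% but only one of two replicates passes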;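 further: firefly luciferase signal divided by Alamar Blue viability fluorescence both relative to DMSO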
# TWEAK-Fn14 inh: blocks TWEAK-Fn14 interaction in a reporter cell assay; inhibition, % at 10 µM; hit rate 2% among 360,000; AID 1159606; TWEAK-stimulated Fn14 reporter cells, luciferase luminescence, 8 h; in the data active means inhibition above about 50%
# TROY NFkB inh: blocks TROY-dependent signaling in reporter cells | Q293 LMP1-TROYcd NF-kB luciferase reporter, 4 h | inhibition, % at 10 µM | hit rate 0.98% among 360,000 | AID 1347056;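 active means compounds whose plate-normalised and pattern-corrected inhibition of the luciferase reporter signal at the single screening dose is 50% or more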
# LGR2 antag: Drosophila LGR2 receptor signaling inhibition; hit rate 0.35% among 380,000; HEK293 LGR2, CRE-luciferase, bursicon-stimulated, 4 h; inhibition, % at 9.99 µM;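 active means drop in luminescence signal, shown as inhibition above about 50% in the replicate tests, limit read from the data, passing the limit was not always enough; inconclusive means probably only some replicates passing the limit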;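 further: agonist challenge used bursicon conditioned medium at about half maximal strength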
# PAX8 inh HTS: PAX8 transcriptional activity inhibition; RMG-I TPO-luciferase reporter, SteadyGlo, 24 h; inhibition, % at 12.6 µM; hit rate 1.2% among 360,000; AID 652154;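 active means mean replicate inhibition at least 60% with every replicate also reaching 60%; inconclusive means only one of the two criteria is met; inactive means mean below 60% and not all replicates reaching 60%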;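 further: luciferase light reporting Pax8 driven TPO promoter activity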
# Numbers stand for hits; n = inactive; u = inconclusive; x = no result given; ! = not confirmed by another sample. A selection: hits, their analogues and other compounds. The true share with any hit is near 2.8%.
SMILES,EWS-Fli inh,TWEAK-Fn14 inh,TROY NFkB inh,LGR2 antag,PAX8 inh HTS
CC(=O)Oc1ccccc1/C=C/c1nc2ccccc2c(=O)o1,n,62,n,65,n
O=C(CCl)N1N=C(c2ccco2)CC1c1cccs1 (stereo not given),x,n,n,x,x
Cc1ccc(-c2nn3c(C)nnc3c3ccccc23)cc1S(=O)(=O)NC(C)c1ccccc1 (stereo not given),x,58,n,x,x
Cc1ccc(NC(=O)Nc2ccc3c(c2)C(=O)N(C)[C@@H]2CC[C@H](CC(=O)O)O[C@H]2CO3)cc1,n,x,x,n,n
Oc1ccc(-c2n[nH]c(C(F)(F)F)c2-c2ccccc2)c(O)c1,n,56.4,n,n,n
CC1=C(C(=O)N(C(C)C)C(C)C)CC(CC(=O)NC2CC2)C(=O)N1CCCN1CCCC1=O (stereo not given),n,n,75,n,n
COc1cc(/C=N\Nc2nc3ccccc3[nH]2)cc(OC)c1OC,x,62,51,x,n
NC(c1csc(NC(=O)Nc2ccc(OC(F)(F)F)cc2)n1)C1CCCCC1 (stereo not given),55,n,n,n,n
CC(=O)OCCCNc1cc(Sc2ccc(C)cc2)c2nonc2c1[N+](=O)[O-],x,80.3,63.6,51.2,n
C=C1C(=O)C23C(O)C1CCC2C12CCCC(C)(COC(C)=O)C1C(O)C3(O)OC2 (stereo not given),57,101,77,98,123
COc1ccc2c(c1)CCc1cc(C(=O)N3CCN(c4ccc(N5CCOCC5)nn4)CC3)sc1-2,x,n,56,x,x
COc1ccc(-c2nc(-c3ccncc3)no2)c(OC)c1,n,56.4,n,65.7,n
C[C@@H]1CCCCO[C@H](CN(C)S(=O)(=O)c2ccc(Cl)cc2)[C@H](C)CN([C@@H](C)CO)C(=O)c2cc(NS(=O)(=O)c3ccc(F)cc3)ccc2O1,n,x,x,n,83
C[C@H]1CN([C@@H](C)CO)S(=O)(=O)c2ccc(Br)cc2O[C@@H]1CN(C)C,n,x,x,n,x
C[C@H]1CCCCO[C@H](CN(C)C(=O)NC2CCCCC2)[C@@H](C)CN([C@@H](C)CO)C(=O)c2cc(NC(=O)C3CCCCC3)ccc2O1,n,x,x,n,n
C[C@H](CO)N1C[C@H](C)[C@@H](CN(C)S(=O)(=O)c2ccc(F)cc2)OCCCC[C@H](C)Oc2ccc(NS(=O)(=O)c3ccccc3)cc2C1=O,n,x,x,n,n
COc1ccc(-c2cccc(NC(=O)c3ccco3)c2)nn1,n,n,n,n,n
C[C@H]1CN([C@@H](C)CO)C(=O)c2cc(NS(=O)(=O)c3ccc(Cl)cc3)ccc2O[C@@H]1CN(C)Cc1ccc(C(F)(F)F)cc1,n,x,x,n,x
O=C(Cc1ccccc1)Nc1ccccc1C(=O)N1CCCCC1,n,n,n,n,n
Cc1cc(C)cc(OCC(=O)NCC2CCCO2)c1 (stereo not given),x,89,73,n,x
Cc1noc(C)c1NC(=O)N(C)C[C@@H]1OCCCC[C@@H](C)Oc2ccc(NC(=O)Nc3cccc4ccccc34)cc2C(=O)N([C@@H](C)CO)C[C@@H]1C,x,x,x,x,n
C[C@@H]1CN([C@@H](C)CO)C(=O)Cc2cc(NC(=O)Nc3ccc(F)cc3)ccc2O[C@H]1CN(C)Cc1ccc(Cl)c(Cl)c1,n,x,x,n,105
O=C1c2ccccc2CN1c1ccccc1,n,n,n,n,n
C[C@@H]1CCCCO[C@H](CN(C)C)[C@@H](C)CN([C@@H](C)CO)C(=O)c2cc(NC(=O)c3ccncc3)ccc2O1,n,x,x,n,n
Cc1ccccc1NCC(=O)N/N=C/c1ccc([N+](=O)[O-])cc1,x,n,n,n,n
SMILES,EWS-Fli inh,TWEAK-Fn14 inh,TROY NFkB inh,LGR2 antag,PAX8 inh HTS
C[C@@H]1CCCCO[C@@H](CN(C)S(=O)(=O)c2cccs2)[C@H](C)CN([C@@H](C)CO)C(=O)c2cc(NC(=O)Nc3ccc(C(F)(F)F)cc3)ccc2O1,n,x,x,n,65
COc1cc(NC(=O)c2csc(N)n2)cc(C(=O)Nc2cccc(C(F)(F)F)c2)c1,61.5,n,n,n,81.9!
CCCCN(C=O)c1c(CC)nc2ccc(C(=O)N(CC)CCN(C)C)cn12,n,n,n,n,n
Nc1cc2c(cc1Cl)-c1ccccc1C2,n,n,n,n,x
COc1ccc(NC(=O)/C(C#N)=C/c2cc(C)n(-c3ccc(N4CCOCC4)c([N+](=O)[O-])c3)c2C)cc1,n,79,n,n,n
COc1ccc(-c2sc3cc(OC)c(OC)cc3c2C#CC2(O)CCCCC2)cc1,n,n,n,n,n
CCC(CC)C(=O)Nc1cccc(C(=O)Nc2ccc(S(=O)(=O)Nc3ccc(C)cc3)cc2)c1,x,n,54,n,x
Cc1ccc(Cn2ccsc2=NC(=O)CCl)cc1,n,n,n,n,114
Nc1ccc(-c2nnn(Cc3ccccc3)n2)cc1,n,65.4,n,n,n
CCCNC(=O)Nc1ccc2c(c1)C(=O)N(C)[C@@H]1CC[C@H](CC(=O)NCc3ccccc3)O[C@@H]1CO2,n,x,x,n,n
COc1ccc(CN(C)C[C@H]2OCCCC[C@H](C)Oc3ccc(NC(=O)Nc4ccc(C(F)(F)F)cc4)cc3C(=O)N([C@H](C)CO)C[C@H]2C)cc1,u,x,x,x,102
Cc1ccccc1S(=O)(=O)NCC[C@H]1CC[C@@H](NC(=O)C2CCC2)[C@@H](CO)O1,n,x,x,n,n
CNC(=O)C[C@H]1CC[C@H]2[C@H](COc3ccc(NC(=O)c4ccccc4OC)cc3C(=O)N2C)O1,n,x,x,n,n
CN1C(=O)C(CCC(N)=O)NC1=S (stereo not given),n,n,n,x,n
CC(C)(C)OC(=O)N1Cc2ccccc2C[C@H]1C(=O)NCC(=O)Nc1ccc2c(c1)OCCO2,n,96.2,82.3,n,n
C#CCn1cc(/C=N/Nc2nc3ccccc3[nH]2)c2ccccc21,x,53,n,n,x
CCc1nc2ccc(C(=O)Nc3cc(-c4ccccc4)ccc3OC)cn2c1N(CC)CCN(C)C,n,n,n,n,n
Cc1ccc(-c2ccc([C@@H]3[C@@H](CO)N4CCCCN(S(=O)(=O)c5cccc(C)c5)C[C@@H]34)cc2)cc1,n,x,x,x,n
CC(=O)Oc1c(C)cc(Cl)cc1C(=O)Nc1ccc([N+](=O)[O-])cc1Cl,n,88.0,n,n,n
Cc1cccc(NC(=O)Nc2ccc(Cl)c(Cl)c2)n1,n,58,n,n,n
O=S(=O)(c1ccccc1F)N1CC[C@@H]2[C@H](CO)Nc3ccc(C4=CCCCC4)cc3[C@@H]21,n,x,x,n,89
CC(=O)Nc1ccc(-c2cn3cc(C)ccc3n2)cc1,x,n,n,n,n
O=C1c2ccccc2OC2(C=Cc3ccccc3O2)N1Cc1ccccc1 (stereo not given),x,76,x,n,x
Clc1ccccc1-c1nc2ccccc2c2nc3ccccc3n12,x,n,57,n,x
CCC(=O)Nc1sc2c(c1C(N)=O)CCN(C(C)=O)C2,n,n,n,n,n
C[C@@H]1CN([C@@H](C)CO)S(=O)(=O)c2ccc(-c3cccnc3)cc2O[C@@H]1CN(C)C(=O)C1CC1,n,x,x,n,x
COc1ccc(Nc2cc(C)c3cc([N+](=O)[O-])ccc3n2)cc1,n,51,n,n,n
Cc1ccc(NC(=O)COc2ccccc2[N+](=O)[O-])nc1,n,58,n,54,n
O=S(=O)(N/N=C\c1c(F)cccc1Cl)c1ccc(Cl)cc1,x,n,n,x,x
